Assay results taken from ChEMBL document CHEMBL1201862, “PubChem BioAssay data set” (2004).
Among all 400,000 compounds or so, about 2,100 (0.53%) were called active. Another 14% or so got no clear call; they are omitted. No rule for the calls is given here. Only a selection was taken, and actives are over-represented in it overall.

What follows are molecules tested against Ataxin-2 (Homo sapiens) (UniProt Q99700) (assay: qHTS for Inhibitors of ATXN expression.).
Sequence of Ataxin-2 (Homo sapiens) (Q99700 whole entry): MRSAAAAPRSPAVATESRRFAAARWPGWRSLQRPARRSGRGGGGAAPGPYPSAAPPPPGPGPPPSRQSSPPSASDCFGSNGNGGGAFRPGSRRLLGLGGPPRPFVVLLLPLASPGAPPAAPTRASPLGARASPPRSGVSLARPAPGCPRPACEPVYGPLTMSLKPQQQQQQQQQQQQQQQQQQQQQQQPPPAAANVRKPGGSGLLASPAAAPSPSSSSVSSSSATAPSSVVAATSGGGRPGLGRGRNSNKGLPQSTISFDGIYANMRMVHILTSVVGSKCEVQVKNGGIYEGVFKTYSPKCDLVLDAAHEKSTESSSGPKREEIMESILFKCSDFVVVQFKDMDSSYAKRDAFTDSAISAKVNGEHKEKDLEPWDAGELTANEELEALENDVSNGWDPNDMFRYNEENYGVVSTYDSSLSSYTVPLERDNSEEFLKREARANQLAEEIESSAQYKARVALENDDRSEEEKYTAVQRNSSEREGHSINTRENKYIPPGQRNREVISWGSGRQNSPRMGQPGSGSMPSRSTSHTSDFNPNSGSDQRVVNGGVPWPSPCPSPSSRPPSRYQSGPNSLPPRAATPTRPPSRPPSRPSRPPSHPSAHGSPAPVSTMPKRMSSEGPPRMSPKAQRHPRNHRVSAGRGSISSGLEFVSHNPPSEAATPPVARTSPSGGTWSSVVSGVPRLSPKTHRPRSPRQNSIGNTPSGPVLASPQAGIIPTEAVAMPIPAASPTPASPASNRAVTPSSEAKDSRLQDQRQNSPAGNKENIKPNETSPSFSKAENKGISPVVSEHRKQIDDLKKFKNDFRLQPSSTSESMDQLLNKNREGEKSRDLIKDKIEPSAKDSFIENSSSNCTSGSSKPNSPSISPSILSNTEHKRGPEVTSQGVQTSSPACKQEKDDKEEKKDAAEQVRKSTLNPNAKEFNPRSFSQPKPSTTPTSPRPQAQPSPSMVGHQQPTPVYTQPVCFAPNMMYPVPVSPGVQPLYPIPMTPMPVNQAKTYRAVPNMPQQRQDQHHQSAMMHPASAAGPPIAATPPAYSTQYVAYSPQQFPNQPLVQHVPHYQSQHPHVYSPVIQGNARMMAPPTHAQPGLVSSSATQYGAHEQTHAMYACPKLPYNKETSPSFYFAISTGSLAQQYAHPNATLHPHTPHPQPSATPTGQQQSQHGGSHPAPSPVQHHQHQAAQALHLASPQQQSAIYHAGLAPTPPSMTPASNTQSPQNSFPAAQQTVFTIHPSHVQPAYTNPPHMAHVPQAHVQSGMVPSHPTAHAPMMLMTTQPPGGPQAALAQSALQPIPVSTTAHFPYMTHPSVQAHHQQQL
Assay type: functional
In the case of `Nc1ccc(C(=O)NCc2ccccc2)cc1`, the Potency is reported as “inactive”. With `Cc1nnc(NC(=O)CSc2nnc(-c3ccco3)n2C(C)C)s1` the Potency was “inactive”. With `Brc1ccc(COc2ncnc3ccccc23)cc1` the Potency was “inactive”. `CCCCC[C@@H](C)N1C[C@H](COCc2ccccc2)Oc2cc(N3CCC[C@H]3CO)ccc2S1(=O)=O` was tested, and the Potency was 10 µM (active). With `Cc1c(C)c2cc(Cl)c(O)c(CN3CCN(C)CC3)c2oc1=O` the Potency was “inactive”. In the case of `CCCOc1ccc(-c2c(=O)n(OCC(=O)OCC)c3ccccc3[n+]2[O-])cc1`, the Potency is reported as “inactive”. In the case of `COC(=O)c1c(NC(=O)c2ccc(S(=O)(=O)N3CCCC(C)C3)cc2)sc2c1CCN(C(C)C)C2` (configuration not stated), the Potency is reported as “inactive”. For `O=C(Cc1cccs1)N1CCN(S(=O)(=O)c2ccc(Cl)c(C(F)(F)F)c2)CC1`, the Potency was “inactive”. In the case of `Cc1cccc2sc(N(CCN3CCOCC3)C(=O)CCS(=O)(=O)c3ccccc3)nc12`, the Potency is reported as 39.8 µM (active). With `CCSC1=NCCN1S(=O)(=O)c1ccc2ccccc2c1` the Potency was “inactive”. `CC(C)(C)OC(=O)c1c(N)n(CCCN2CCCC2=O)c2nc3ccccc3nc12` was tested, and the Potency was “inactive”. `COc1ccc(OC)c(C(=O)NC2CCCc3c2cnn3-c2cc(C)cc(C)c2)c1` (configuration not stated) was tested, and the Potency was “inactive”. `COc1ccc(-c2nnc(C3CCN(S(=O)(=O)c4ccccc4)CC3)o2)cc1` was tested, and the Potency was 26.7 µM (active). `O=C(CCCCCn1c(=S)[nH]c2ccc(N3CCOCC3)cc2c1=O)NCc1ccccc1` was tested, and the Potency was “inactive”. `Brc1ccc(C2=CC(c3ccco3)n3ncnc3N2)cc1` (configuration not stated) was tested, and the Potency was “inactive”. In the case of `COc1cccc(N=Nc2ccc3cccnc3c2O)c1`, the Potency is reported as 11.2 µM (active). For `O=c1c(-c2nc3ccccc3s2)cccn1Cc1ccccc1`, the Potency was “inactive”. For `CNC(=O)c1cc2c(=O)n3cc(C)ccc3nc2n(C(C)C)c1=N`, the Potency was “inactive”. In the case of `CN(C)/C=C1\Oc2ccc3ccccc3c2C1=O`, the Potency is reported as “inactive”. `COc1cccc(-c2sc3ccccc3c2-c2ccc(OCCN3CCCCC3)cc2)c1` was tested, and the Potency was 28.2 µM (active). With `COc1ccc(-c2nc3ccc(Cl)cn3c2Cc2cccc(F)c2)cc1OC` the Potency was 39.8 µM (active). For `CNC[C@@H](CC1CCCCC1)NC[C@H](CC(C)C)NCCc1cccc(C(F)(F)F)c1`, the Potency was 15.8 µM (active). With `Cc1cc2nc3c(=O)n(C4CCCCC4)c(=O)[nH]c3nc2cc1N` the Potency was “inactive”. `CN1CCN(c2nc(-c3cccnc3)nc3scc(-c4ccccc4)c23)CC1` was tested, and the Potency was “inactive”. `CCCCCCCNC(=O)C1(CC2CC(c3cccc(Br)c3)=NO2)CCNCC1` (configuration not stated) was tested, and the Potency was 31.6 µM (active). For `O=C1NCCNC1(c1c[nH]c2ccccc12)C(F)(F)F` (configuration not stated), the Potency was “inactive”. With `COc1ccccc1N1CCN(S(=O)(=O)c2ccc(-n3cnnn3)cc2)CC1` the Potency was “inactive”. `COc1cccc(C2=CC(c3ccc(OC)c(OC)c3OC)n3ncnc3N2)c1` (configuration not stated) was tested, and the Potency was “inactive”. For `Cc1c(NS(=O)(=O)c2ccc(NCCN3CCOCC3)c([N+](=O)[O-])c2)c(=O)n(-c2ccccc2)n1C`, the Potency was “inactive”. In the case of `COc1cccc(-c2cnc3c(NC=O)cc(-c4ccc(N(C)C)cc4)cn23)c1`, the Potency is reported as “inactive”. `NNC(=O)c1cc2c(N3CCC(Cc4ccccc4)CC3)ncnc2s1` was tested, and the Potency was “inactive”. With `C#CCOCCOCCOCCNc1nc(N2CCN(C(=O)CCCCCCCCCCNC(=O)[C@H](CCCCN)n3cc(C[C@@H](C)CC)nn3)CC2)nc(N2CCN(C(=O)CCCCCCCCCCNC(=O)[C@H](CCCN=C(N)N)n3cc(C[C@@H](C)CC)nn3)CC2)n1` the Potency was 20 µM (active). For `CC(=O)c1sc(N/N=C/c2ccc(C(C)C)cc2)nc1C`, the Potency was “inactive”. `N#Cc1cccc(CN2CCCN(Cc3ccc(F)cc3)S2(=O)=O)c1` was tested, and the Potency was “inactive”. `O=c1[nH]c(=O)c2nc3c4ccccc4c4ccccc4c3nc2[nH]1` was tested, and the Potency was “inactive”. For `O=C1C=C(Nc2cccnc2)c2ccccc2C1=O`, the Potency was 39.8 µM (active). In the case of `O=C(CSc1nnnn1C1CC1)N1CCN(c2ccc(O)cc2)CC1`, the Potency is reported as “inactive”. `CC(=O)NCCNC(=O)c1ccc(Sc2ccccc2)c([N+](=O)[O-])c1` was tested, and the Potency was “inactive”. `COc1cccc(NC(=O)COC(=O)CCC(=O)c2cccs2)c1` was tested, and the Potency was “inactive”. With `N#Cc1cccc(Cn2cc(C(F)(F)F)ccc2=O)c1` the Potency was “inactive”. With `O=C(CCN1Cc2ccccc2C1)c1ccc2c(c1)OCCO2` the Potency was 25.1 µM (active). For `O=C(c1cc(Br)c(Br)s1)N1CCc2ccccc2C1`, the Potency was “inactive”. In the case of `Cc1nc(-c2ccc(S(=O)(=O)Nc3cc(S(=O)(=O)N(C)C)ccc3C)s2)cs1`, the Potency is reported as “inactive”. With `O=C(COC(=O)c1cccnc1)NC1CCCc2ccccc21` (configuration not stated) the Potency was “inactive”. For `Clc1ccccc1C1=CC(c2ccco2)n2ncnc2N1` (configuration not stated), the Potency was “inactive”. In the case of `COc1cccc2c1C(=O)c1c(O)c3c(c(O)c1C2=O)CC(O)(C(=O)CO)CC3OC1CC(N(C)C)C(O)C(C)O1` (configuration not stated), the Potency is reported as 1.19 µM (active). For `CCCCNc1c(-c2ccc(SC3CCCCC3)cc2)nc2cnccn12`, the Potency was “inactive”. For `COc1ccc(-c2ccc3[nH]c4c(c3c2)CCN2C[C@@H]([C@H](C)O)[C@@H](N(C)C(=O)Nc3cc(Cl)cc(Cl)c3)C[C@@H]42)cc1`, the Potency was 35.5 µM (active). For `Cc1c(O[C@@H]2O[C@H](CO)[C@@H](O)[C@H](O)[C@H]2O)ccc2c1oc(=O)c1ccccc12`, the Potency was “inactive”. With `COc1ccc(C2C=C(c3ccccc3)Nc3ncnn32)cc1` (configuration not stated) the Potency was “inactive”. `CCN(CC)CCN1C2=C(C(=O)CC(C)(C)C2)C(c2cccc(F)c2)C2=C1CC(C)(C)CC2=O` was tested, and the Potency was “inactive”. In the case of `COc1ccc(N2CCN(c3cc(C)c4cccc(C)c4n3)CC2)cc1`, the Potency is reported as “inactive”. In the case of `CCCCn1nc(NC(=O)CCC)c2cc3cc(OC)ccc3nc21`, the Potency is reported as “inactive”. `C/C(=N\NC(=O)c1cc2ccccc2cc1O)c1ccc(C)o1` was tested, and the Potency was “inactive”. For `CCCCCCN1C=C/C(=C\C=C(C#N)C#N)c2ccccc21`, the Potency was 20 µM (active). In the case of `CC(C)Cn1c(N)c(C(=O)COC(=O)c2cccnc2Cl)c(=O)n(C)c1=O`, the Potency is reported as “inactive”. For `Cc1ccc(Cc2cnc(NC(=O)/C(C#N)=C/c3ccc(-c4ccc([N+](=O)[O-])cc4)o3)s2)cc1`, the Potency was 22.4 µM (active). With `CC(=O)Nc1ccc(NC2=C(Cl)C(=O)c3ccccc3C2=O)cc1` the Potency was 28.2 µM (active). `N=C(Cc1ccc(Cl)cc1)NOC(=O)c1cccc2ccccc12` was tested, and the Potency was 39.8 µM (active). For `COc1ccc(CCN(C)C(=O)c2cc(=O)c3ccccc3o2)cc1OC`, the Potency was “inactive”. `COc1ccc(C(=O)c2sc3nc4c(c(C(F)(F)F)c3c2N)CN(C(C)=O)CC4)cc1OC` was tested, and the Potency was “inactive”. `Cc1c(C)c2cc(Cl)c(O)c(CN3CCCC(C)C3)c2oc1=O` (configuration not stated) was tested, and the Potency was “inactive”. With `Cc1ccc(-c2nnc(Nc3ccc4c(c3)OCO4)c3ccccc23)cc1S(=O)(=O)NC(C)C` the Potency was “inactive”. With `CCC(=O)NC(c1ccc(OC)c(OC)c1)c1cc(Cl)c2cccnc2c1O` (configuration not stated) the Potency was “inactive”. In the case of `O=C(Cc1csc(N2CCOCC2)n1)N/N=C/c1ccccc1C(=O)O`, the Potency is reported as “inactive”. For `COc1ccc(Cl)cc1-c1n[nH]c(SCC(=O)NC2CC2)n1`, the Potency was “inactive”. In the case of `O=C(CSc1ccccc1)N1CCN(C(=O)c2ccco2)CC1`, the Potency is reported as “inactive”.
